PubChem BioAssay AID651871 (Sanford-Burnham Center for Chemical Genomics, 2012)
“And” between values parts separate entries of the source, which are not always exact repeats. Identical values can stand only once.

Test system: HL-1
Assay: cardiomyocyte survival under oxidative or metabolic stress – cell-based, panel, H9c2 and HL-1, ATP luminescence, set 2, SAR follow-up (AID 651871);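 note: cells exposed to stressor for 2 h before ATP readout; reference of the scale not given here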
Details: H9c2/HL-1 cardiomyocytes, H2O2 oxidative stress; with H2O2, run 4, at 79 µM (top of the series)

| Compound | activity (protection/inhibition) |
| --- | --- |
| CCOC(=O)c1cccc(NC(=O)CNC(=O)c2cc(-c3cc(OC)c(OC)c(OC)c3)nc3ccccc23)c1 | 25.9% |
| COc1ccc2c(c1OC)C(=O)N1c3ccccc3C(=O)N(Cc3cccc(Cl)c3Cl)C21 (centres undefined) | 8.81% and -13.3% and 3.82% |
| COc1ccc2nc(-c3cc(OC)c(OC)c(OC)c3)cc(C(=O)NCC(=O)Nc3ccc(C(C)=O)cc3)c2c1 | 37.2% and 50% |
| COc1cc(-c2cc(C(=O)Nc3cccc(C(=O)NCc4ccccc4)c3)c3ccccc3n2)cc(OC)c1OC | 17.9% |
